According to PubChem BioAssay (NCI):
Compounds without any hit were thinned out: in the full panel of roughly 79,000, 15% have a hit. The source made the active and inactive calls. Cut-off read from the data, not from the text of the source: active = growth inhibition above about 70%; inactive = the rest.

How the values were obtained:
[1] = NCI Yeast Anticancer Drug Screen. Data for the rad52 strain (AID 147);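 note: 0% = growth of vehicle-treated control cultures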; conditions: S. cerevisiae rad52 mutant growth inhibition, hits give high values
In short: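 Inhibition of yeast growth, referenced to vehicle controls, was the measured output for a strain with defective DNA damage repair.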

[2] = NCI Yeast Anticancer Drug Screen. Data for the wt1 strain (AID 149);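 note: 0% = growth of vehicle-treated wt1 cultures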; conditions: S. cerevisiae wt1 strain (SPY 50644) growth inhibition, hits give high values
In short: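 Vehicle-normalised growth inhibition; strain wt1; compound exposure.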

[3] = NCI Yeast Anticancer Drug Screen. Data for the rad50EPP+ strain (AID 151);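 note: 0% = growth of vehicle-treated control cultures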; conditions: S. cerevisiae rad50 mutant strain, hits give high values
In short: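 Genetically defined yeast (rad50EPP+, DNA damage repair alteration) is grown with compound, and inhibition of growth is expressed relative to vehicle-treated controls.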

[4] = NCI Yeast Anticancer Drug Screen. Data for the mgt1 strain (AID 153); conditions: S. cerevisiae mgt1 mutant growth inhibition, hits give high values
In short: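 In the mgt1 strain, test compounds were added and growth inhibition was determined relative to vehicle-treated controls.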

[5] = NCI Yeast Anticancer Drug Screen. Data for the rad50 strain (AID 155);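 note: 0% = growth of vehicle-only cultures of the same strain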; conditions: S. cerevisiae rad50 strain growth inhibition, hits give high values
In short: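 A DNA repair-deficient yeast mutant serves as the test organism; compound-induced growth inhibition is calculated against vehicle-treated cells.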

[6] = NCI Yeast Anticancer Drug Screen. Data for the mec2-1 strain (AID 157); conditions: S. cerevisiae mec2-1 strain, hits give high values
In short: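 Each compound was tested on mec2-1 yeast, a strain altered in DNA damage repair or cell cycle control. Growth inhibition is reported relative to vehicle.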

[7] = NCI Yeast Anticancer Drug Screen. Data for the rad14 strain (AID 159);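 note: 0% = growth of vehicle-treated control cultures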; conditions: S. cerevisiae rad14 strain growth inhibition, hits give high values
In short: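 Vehicle-treated cultures served as the baseline for growth inhibition of a DNA repair-mutant yeast strain exposed to each compound.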

[8] = NCI Yeast Anticancer Drug Screen. Data for the sgs1 mgt1 strain (AID 161);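 note: 0% = growth of cultures given vehicle only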; conditions: S. cerevisiae sgs1 mgt1 strain, hits give high values
In short: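 Mutant yeast exposed to compound; growth scored against vehicle-only wells.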

[9] = NCI Yeast Anticancer Drug Screen. Data for the CLN2oe strain (AID 163);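 note: 0% = growth of vehicle-only control cultures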; conditions: S. cerevisiae CLN2oe strain, hits give high values
In short: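 First, the altered yeast strain was treated with each compound; second, its growth was measured; finally, inhibition was derived by comparison with vehicle controls.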

[10] = NCI Yeast Anticancer Drug Screen. Data for the cln2 rad14 strain (AID 165);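 note: 0% = growth equal to vehicle treated cultures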; conditions: S. cerevisiae cln2 rad14 strain, hits give high values
In short: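 Test compounds were added to cln2 rad14 yeast cultures; inhibition of growth was then determined by comparison with vehicle treatment.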

[11] = NCI Yeast Anticancer Drug Screen. Data for the bub3 strain (AID 167); conditions: S. cerevisiae bub3 mutant strain, hits give high values
In short: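 Inhibition values come from growth of compound-treated mutant yeast normalised to vehicle-treated controls.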

[12] = NCI Yeast Anticancer Drug Screen. Data for the wt2 strain (AID 169);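 note: 0% = growth of vehicle-treated yeast cultures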; conditions: S. cerevisiae wt2 strain growth inhibition, hits give high values
In short: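 The panel's yeast strains carry defined changes in DNA repair or cell cycle genes. Each strain is grown with compound, and growth loss is scored relative to vehicle.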

[13] = NCI Yeast Anticancer Drug Screen. Data for the mlh1 strain (AID 171);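 note: 0% = growth of vehicle-treated control cultures of the same strain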; conditions: S. cerevisiae mlh1 strain growth inhibition, hits give high values
In short: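 Inhibition values reflect reduced yeast growth in the presence of compound, referenced to vehicle controls, using a strain chosen for its alteration in DNA repair or cell cycle control.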

[14] = NCI Yeast Anticancer Drug Screen. Data for the sgs1 strain (AID 173);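 note: 0% = growth of vehicle-only control cultures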; conditions: S. cerevisiae sgs1 mutant, hits give high values
In short: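 Vehicle-treated cultures served as reference for growth inhibition of a yeast strain altered in DNA damage repair or cell cycle control after compound exposure.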

[15] = NCI Yeast Anticancer Drug Screen. Data for the mlh1 rad18 strain (AID 175); conditions: S. cerevisiae mlh1 rad18 strain growth inhibition, hits give high values
In short: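 Inhibition values reflect reduced growth of mutant yeast versus vehicle-treated controls following compound exposure; the mutations affect DNA damage repair.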

[16] = NCI Yeast Anticancer Drug Screen. Data for the rad18 strain (AID 177); conditions: S. cerevisiae rad18 mutant growth inhibition, hits give high values
In short: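 Steps: expose repair-mutant yeast to compound; measure growth; express as inhibition relative to vehicle control.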

[17] = at 5.0 µM (retest, dose inferred, filed as 0.5)
[18] = at 50.0 µM (retest, dose inferred, filed as 5.0)

Measured: growth inhibition

Cc1cccc2c(C(O)CBr)cc(-c3ccc(Cl)cc3)nc12 (stereo unspecified)
inactive: [1]; at 1.2 µM 0% | [1]; at 3.7 µM 20% | [2]; at 1.2 µM -3% | [2]; at 3.7 µM -5% | [3]; at 1.2 µM 1% | [3]; at 3.7 µM 10% | [3]; at 11.0 µM 32% | [3]; at 33.0 µM 40% | [3]; at 100.0 µM 54% | [4]; at 1.2 µM -2% | [4]; at 3.7 µM -1% | [5]; at 1.2 µM 0% | [5]; at 3.7 µM 11% | [5]; [17] 3% | [6]; at 1.2 µM 0% | [6]; at 3.7 µM 4% | [6]; [17] 1% | [6]; at 100.0 µM 51% | [7]; at 1.2 µM -4% | [7]; at 3.7 µM 3% | [8]; [17] 3% | [9]; at 1.2 µM -2% | [9]; at 3.7 µM -3% | [9]; at 100.0 µM 51% | [10]; [17] -10% | [11]; at 1.2 µM 0% | [11]; at 3.7 µM 8% | [11]; [17] -1% | [11]; at 100.0 µM 45% | [12]; at 1.2 µM -4% | [12]; at 3.7 µM -6% | [13]; at 1.2 µM -5% | [13]; at 3.7 µM 1% | [13]; at 100.0 µM 48% | [14]; at 1.2 µM -2% | [14]; at 3.7 µM 7% | [15]; [17] 1% | [16]; at 1.2 µM -3% | [16]; at 3.7 µM 17%
active: [1]; at 11.0 µM 98% | [1]; at 33.0 µM 96% | [1]; at 100.0 µM 87% | [2]; at 11.0 µM 98% | [2]; at 33.0 µM 97% | [2]; at 100.0 µM 91% | [4]; at 11.0 µM 98% | [4]; at 33.0 µM 97% | [4]; at 100.0 µM 92% | [5]; at 11.0 µM 98% | [5]; at 33.0 µM 96% | [5]; [18] 93% | [5]; at 50.0 µM 93.8% | [5]; at 100.0 µM 88% | [6]; at 11.0 µM 99% | [6]; at 33.0 µM 97% | [6]; [18] 96% | [6]; at 50.0 µM 96.1% | [7]; at 11.0 µM 99% | [7]; at 33.0 µM 97% | [7]; at 100.0 µM 88% | [8]; [18] 95% | [8]; at 50.0 µM 95.7% | [9]; at 11.0 µM 98% | [9]; at 33.0 µM 96% | [10]; [18] 95% | [10]; at 50.0 µM 92.8% | [11]; at 11.0 µM 98% | [11]; at 33.0 µM 96% | [11]; [18] 96% | [11]; at 50.0 µM 92.5% | [12]; at 11.0 µM 98% | [12]; at 33.0 µM 96% | [12]; at 100.0 µM 88% | [13]; at 11.0 µM 98% | [13]; at 33.0 µM 95% | [14]; at 11.0 µM 98% | [14]; at 33.0 µM 96% | [14]; at 100.0 µM 90% | [15]; [18] 95% | [15]; at 50.0 µM 95.3% | [16]; at 11.0 µM 98% | [16]; at 33.0 µM 95% | [16]; at 100.0 µM 88%

Nc1nc(Cl)c(Cl)c(Cl)n1
active: [1]; at 33.0 µM 88% | [1]; at 100.0 µM 99% | [2]; at 100.0 µM 99% | [3]; at 11.0 µM 89% | [3]; at 33.0 µM 93% | [3]; at 100.0 µM 99% | [4]; at 33.0 µM 90% | [4]; at 100.0 µM 99% | [5]; [18] 100% | [5]; at 100.0 µM 99% | [6]; at 33.0 µM 99% | [6]; [18] 99% | [6]; at 50.0 µM 72.4% | [6]; at 100.0 µM 99% | [7]; at 33.0 µM 99% | [7]; at 100.0 µM 99% | [8]; [18] 99% | [9]; at 100.0 µM 99% | [10]; [18] 99% | [11]; at 33.0 µM 92% | [11]; [18] 99% | [11]; at 100.0 µM 99% | [12]; at 33.0 µM 80% | [12]; at 100.0 µM 99% | [13]; at 33.0 µM 93% | [13]; at 100.0 µM 99% | [14]; at 33.0 µM 99% | [14]; at 100.0 µM 99% | [15]; [17] 80% | [15]; [18] 99% | [16]; at 33.0 µM 77% | [16]; at 100.0 µM 99%
inactive: [1]; at 1.2 µM 1% | [1]; at 3.7 µM 8% | [1]; at 11.0 µM 32% | [2]; at 1.2 µM -2% | [2]; at 3.7 µM 1% | [2]; at 11.0 µM 14% | [2]; at 33.0 µM 57% | [3]; at 1.2 µM 0% | [3]; at 3.7 µM 34% | [4]; at 1.2 µM 1% | [4]; at 3.7 µM 5% | [4]; at 11.0 µM 20% | [5]; at 1.2 µM 2% | [5]; at 3.7 µM 3% | [5]; [17] 44% | [5]; at 11.0 µM 17% | [5]; at 33.0 µM 51% | [5]; at 50.0 µM 47.3% | [6]; at 1.2 µM 2% | [6]; at 3.7 µM 14% | [6]; [17] 28% | [6]; at 11.0 µM 42% | [7]; at 1.2 µM 3% | [7]; at 3.7 µM 8% | [7]; at 11.0 µM 30% | [8]; [17] 59% | [8]; at 50.0 µM 32.3% | [9]; at 1.2 µM -1% | [9]; at 3.7 µM 0% | [9]; at 11.0 µM 14% | [9]; at 33.0 µM 30% | [10]; [17] 7% | [10]; at 50.0 µM 13.8% | [11]; at 1.2 µM -4% | [11]; at 3.7 µM 1% | [11]; [17] 27% | [11]; at 11.0 µM 18% | [11]; at 50.0 µM -8.05% | [12]; at 1.2 µM 0% | [12]; at 3.7 µM 4% | [12]; at 11.0 µM 17% | [13]; at 1.2 µM -2% | [13]; at 3.7 µM 3% | [13]; at 11.0 µM 18% | [14]; at 1.2 µM 1% | [14]; at 3.7 µM 14% | [14]; at 11.0 µM 45% | [15]; at 50.0 µM 30.4% | [16]; at 1.2 µM 1% | [16]; at 3.7 µM 5% | [16]; at 11.0 µM 19%
